13 compounds from PubChem BioAssay (NCATS) can be followed below.

Inconclusive results are not listed. Calls of active or inactive are those of the source. The call rests on the fitted dose curve; in most records, active means well fitted cell-killing curve with a large enough effect; inconclusive means small, poorly fitted or top-dose-only effect, or effect the other way; inactive means no such curve, though single readings can be large or run the other way.
Potency means the concentration at half of the fitted maximal effect.

The assay in a line: Quantitative High-Throughput drug screen in 47 multiple myeloma cell lines against the NCATS MIPE library collection: MOLP8_DSMZ cell viability assay (AID 1918977). Further: nearly all actives have a fitted effect of over 45% in size. The conditions noted are these: MOLP8 myeloma viability, CellTiter-Glo ATP luminescence, 48 h; series mostly up to 45.8 µM. The gist of the method:
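qHTS format: cells plated (500/well), pin-dosed with MIPE 4.0 compounds, kept 48 h at 37 °C. Readout was CellTiter-Glo luminescence, median RLU.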
`Cc1[nH]nc2ccc(-c3cncc(OC[C@@H](N)Cc4ccccc4)c3)cc12`: the Potency was 0.526 µM (active).
For `Nc1ncnc2c1c(-c1cccc(OCc3ccccc3)c1)cn2C1CC(CN2CCCC2)C1` (stereo not drawn) the value was 16.6 µM (active); for `COc1cc2c(Oc3ccc(-c4cnc(Nc5ccc(F)cc5)n(C)c4=O)cc3F)ccnc2cc1OCCCN1CCOCC1`, 18.7 µM (active); for `COc1cc2c(NC3CCN(C(C)C)CC3)nc(C3CCCCC3)nc2cc1OCCCN1CCCC1`, 7.43 µM (active).
For `O=C(Cc1ccc(-c2ccc(OCCN3CCOCC3)cc2)cn1)NCc1ccccc1` the value was 0.0833 µM (active); for `Cn1cc(-c2[nH]c3cc(NC(=O)[C@H](N)C4CCCCC4)cc4c3c2C=NNC4=O)cn1`, 0.526 µM (active); for `CC(C)c1ccccc1Cc1cc(C(=O)Nc2ccc(S(=O)(=O)c3ccccc3C(C)(C)C)cc2)c(O)c(O)c1O`, 13.2 µM (active).
In the case of `O=C(CCCCCCC(=O)Nc1ccc([C@H]2O[C@@H](CSc3nc(-c4ccccc4)c(-c4ccccc4)o3)C[C@@H](c3ccc(CO)cc3)O2)cc1)NO`, the Potency is 14.8 µM (active).
`COc1cc2ncnc(Nc3ccc(F)c(Cl)c3)c2cc1NC(=O)C=CCN1CCCCC1`: the Potency was 18.7 µM (active).
Regarding `C#Cc1cccc(Nc2ncnc3cc(OC)c(OCCCCCCC(=O)NO)cc23)c1`, the Potency is 0.166 µM (active).
For `COc1ccc(-c2cc3c(C)nc(N)nc3n(C3CCC(OCCO)CC3)c2=O)cn1` (stereo not drawn) the value was 0.0372 µM (active).
Turning to `OCc1ccc(-c2ccc(-c3ccc(CO)s3)o2)s1`, the Potency was 20.9 µM (active).
For `CN1CCN(c2cc(C(=O)Nc3ccc4c(c3)-c3c(c(C(N)=O)nn3-c3ccc(F)cc3)CC4)c(Cl)cn2)CC1` the value was 26.4 µM (active).
